# G9a inh: G9a (human) methyltransferase inhibition. G9a H3K9 monomethylation, AlphaScreen, 2 h. Potency, µM (highest dose often 102 µM), inactives show top-dose activity, negative = inhibition, usual class: inhibitors. 350,000 tested, 8.8% active; also: % is scaled to controls: 0 for no effect and ±100 for the full control effect; nearly all actives have a fitted effect of over 75% in size
#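 Signal arises when biotinylated H3K9 peptide, once monomethylated, bridges streptavidin donor and antibody-captured acceptor beads. Enzyme at 20 nM was preincubated 15 min with test compounds; peptide 500 nM and SAM 20 uM then reacted for 2 h.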
# JMJD2A Tudor: JMJD2A Tudor domain (human) inhibition | AlphaScreen JMJD2A-Tudor / H3K4me3 peptide binding | Potency, µM (highest dose often 114 µM), for the others: at the highest dose activity change, negative = inhibition, most hits filed as inhibitors | 390,000 tested, 4.4% active; also: % is scaled to controls: 0 for no effect and ±100 for the full control effect; nearly all actives have a fitted effect of over 50% in size
# BAZ2B inh: inhibitors of human BAZ2B bromodomain | Potency, µM (titrated, usually from 114 µM), for inactives: top-dose activity change, negative = inhibition, hits mostly inhibitors | Q9UIF8 | AlphaScreen BAZ2B-H3K14Ac peptide displacement | 360,000 tested, 4.4% active; also: % is scaled to controls: 0 for no effect and ±100 for the full control effect; nearly all actives have a fitted effect of over 60% in size
#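 Compounds, titrated to a top concentration of 110 uM, were incubated 30 min at room temperature with preformed BAZ2B/acetyl-K14 H3 peptide complex (50 nM each). Proximity signal was measured by AlphaScreen after 20 min with beads.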
# HP1b binding inh: inhibitors of HP1-beta chromodomain binding to methylated histone tails; P83916; AlphaScreen HP1-beta / biotin-H3K9me3 peptide binding; Potency, µM (series often up to 114 µM), inactives show top-dose activity change, negative = inhibition, actives largely listed as inhibitors; 390,000 tested, 0.56% active; AID 540317; also: nearly all actives have a fitted effect of over 70% in size
#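 Compound inhibition of the preformed complex between 50 nM HP1-beta and 50 nM biotinylated H3K9me3 peptide was read by AlphaScreen. Buffer was PBS pH 7.4 with 0.01% Tween-20. Incubations ran 30 min at room temperature, with 10 ug/mL donor/acceptor beads.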
# L3MBTL1 inh: blocks human L3MBTL1; 230,000 tested, 0.66% active; Potency, µM (doses to about 57.1 µM), inactives show top-dose activity, negative = inhibition, hits mostly inhibitors; AlphaScreen L3MBTL1–H3K9me1 peptide binding; Q9Y468; AID 485360; also: % is scaled to controls: 0 for no effect and ±100 for the full control effect; nearly all actives have a fitted effect of over 60% in size
# Target sequence (Q9Y468 whole entry, looked up): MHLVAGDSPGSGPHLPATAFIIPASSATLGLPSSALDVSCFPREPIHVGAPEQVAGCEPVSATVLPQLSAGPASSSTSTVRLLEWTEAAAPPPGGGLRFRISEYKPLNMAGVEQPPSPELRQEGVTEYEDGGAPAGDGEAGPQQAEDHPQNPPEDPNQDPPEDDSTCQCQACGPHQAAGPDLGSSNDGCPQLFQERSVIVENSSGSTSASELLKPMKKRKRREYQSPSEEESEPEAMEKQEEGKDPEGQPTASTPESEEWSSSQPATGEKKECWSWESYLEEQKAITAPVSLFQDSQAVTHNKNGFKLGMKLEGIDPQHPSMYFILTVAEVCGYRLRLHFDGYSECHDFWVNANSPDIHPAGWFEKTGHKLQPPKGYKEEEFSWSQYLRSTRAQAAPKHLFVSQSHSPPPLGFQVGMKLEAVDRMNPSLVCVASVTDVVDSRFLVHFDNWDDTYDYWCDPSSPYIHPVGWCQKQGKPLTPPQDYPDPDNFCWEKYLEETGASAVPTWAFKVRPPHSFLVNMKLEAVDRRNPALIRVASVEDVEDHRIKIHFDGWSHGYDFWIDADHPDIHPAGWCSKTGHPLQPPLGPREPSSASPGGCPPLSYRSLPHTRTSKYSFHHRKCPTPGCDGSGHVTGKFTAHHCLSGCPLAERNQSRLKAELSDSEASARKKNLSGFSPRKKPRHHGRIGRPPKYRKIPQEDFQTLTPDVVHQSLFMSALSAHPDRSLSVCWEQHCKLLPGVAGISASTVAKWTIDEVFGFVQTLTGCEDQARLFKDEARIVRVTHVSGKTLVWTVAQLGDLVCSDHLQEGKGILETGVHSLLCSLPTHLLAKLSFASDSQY
#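 Read-out is AlphaScreen signal from streptavidin donor and nickel chelate acceptor beads (10 ug/mL final each) bridging L3MBTL1 (50 nM) and biotinylated K9-monomethylated H3(1-15) peptide (75 nM), after 30 min compound exposure at room temperature.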
# Starred values were filed as active, the others as inactive; ? = inconclusive; · = no result given; ! = a repeat was not active; [ ] = another dose, or the depositor's remark. Rows were chosen to be rich in hits. Some 11% of all compounds tested hit in one or more screens of this group. Calls follow the shape of the dose curve; as a rule, active = well fitted inhibition curve with a large enough effect; inconclusive = small, poorly fitted or top-dose-only effect; inactive = no such curve, though single readings can be large or run the other way. Potency is read from the fitted curve at half-maximal effect.
SMILES,G9a inh,JMJD2A Tudor,BAZ2B inh,HP1b binding inh,L3MBTL1 inh
CC1(C)CC(=O)C2=C(C1)Nc1cc3c(cc1C2c1ccc2c(c1)OCO2)OCO3 (stereo unspecified),40µM*,?,?,5%,·
O=C(CNC(=O)C1COc2ccccc2O1)Nc1ccc(F)c(F)c1 (stereo unspecified),·,-8%,·,20%,-6%
CCc1ccc2c(c1)C(C)=CC(C)(C)N2,?,?,?,-24%,·
CCn1c(CCNC(=O)c2ccc(Cl)cc2)n[nH]c1=S,?,10µM*,5%,21%,·
CCOC(=O)CSc1nc2c(sc(=S)n2-c2ccc(CC)cc2)c(=O)[nH]1,?,-24%,-23%,29%,·
CCN1CCN(c2ccc(S(=O)(=O)N3CCCCC3)cc2NC(=O)Cc2c(F)cccc2Cl)CC1,·,-23%,-24%,-2%,·
O=C(O)[C@H](Cc1ccccc1)N1C(=O)c2ccncc2C1=O,-7%[59 µM],-8%,-4%,12%,-9%
Cc1ccc(C(=O)c2oc3ccccc3c2NC(=O)Cc2coc3cc(C)ccc23)cc1,6%[59 µM],-13%,1%,8%,·
CCc1c(-c2n[nH]c(=S)n2Cc2ccccc2)csc1C,2µM*,?,-35%,4%,-9%
COc1ccc(C(=O)Nc2ccccc2N2CCCC2)cc1,-7%[2.33 µM],-23%,?,20%,·
CC1=C(C(=O)OC2CCCC2)C(c2ccccc2Cl)CC(=O)N1 (stereo unspecified),4%[59 µM],0%,-3%,16%,·
C=CCNc1nnc(Cc2ccc(C(C)C)cc2)c(=O)[nH]1,-8%,56µM*,?,-8%,·
CC(CCN1CCN(c2ccccn2)CC1)c1ccccc1 (stereo unspecified),28µM*,25µM*,?,?,-6%
COc1ccc(C(CNC(=O)c2ccccc2SC)N(C)C)cc1 (stereo unspecified),7.9µM*,-23%,-7%,10%,5%
CCCS(=O)(=O)N1CCCC(C(=O)NCCOC)C1 (stereo unspecified),-25%[59 µM],-24%,2%,22%,·
COc1ccc(N2CCN(CCCNC(=O)CCC(=O)N3CCOc4ccc(Cl)cc43)CC2)cc1,·,?,32µM*,-17%,·
CC(C)(C)c1ccc(-c2nc(SCCCOc3ccccc3)n3[nH]c(=O)cc3n2)cc1,5%[59 µM],50µM*,50µM*,-21%,·
N#C/C(=C\Nc1ccc2cn[nH]c2c1)c1nc(-c2ccc(Cl)cc2)cs1,123%[59 µM],0%,12%,26%,·
CCCCNC(=O)NS(=O)(=O)c1ccc(NC(=O)CCC(=O)c2cccs2)cc1,-10%[2.33 µM],-16%,-1%,7%,·
CCCCC(=O)NC(=S)NNC(=O)CC,7.1µM*,7%[11.4 µM],18%,51%,19%
COc1ccc(N2CCN(C(=O)CN(C)S(=O)(=O)c3cccs3)CC2)cc1,50µM*!,-12%,-5%,13%,·
Cc1sc(NC(=O)c2cccs2)c(C(N)=O)c1C,4µM*,-21%,-6%,?,2%
O=C(CN1C(=O)NC2(CCCC2)C1=O)OCCOc1ccc(Br)cc1,3%[0.501 µM],-9%,-2%,30%,6%
CCN1CCN(c2cc(C)c3cc(NC(=O)CCC(=O)N4CCN(c5ccccc5)CC4)ccc3n2)CC1,79µM*,?,-20%,-18%,·
c1ccc(-c2ccccc2OCCCCn2ccnc2)cc1,·,20µM*,50µM*,40µM*,-7%
SMILES,G9a inh,JMJD2A Tudor,BAZ2B inh,HP1b binding inh,L3MBTL1 inh
Cc1cc(-c2ccccc2)nc(N/N=C/c2ccc(N(C)C)cc2)n1,·,35µM*,·,?,·
O=C1C=C(c2cccc3c2sc2ccccc23)C[C@@H](c2ccc(Cl)cc2)C1,12%[2.33 µM],-15%,7%,30%,-3%
Cc1ccc(CSc2ccc(-c3ccc4c(c3)OCO4)nn2)cc1,50µM*,8%,-2%,19%,-10%
COc1ccc(CCCc2n[nH]c(=S)o2)cc1,?,-12%,?,29%,·
CC(=O)c1c(C)[nH]c(C(=O)N2CCCCCC2)c1C,35%[0.501 µM],-35%[11.4 µM],50µM*,?,-7%
O=c1c(O[C@@H]2O[C@H](CO)[C@@H](O)[C@H](O)[C@H]2O)c(-c2ccc(O)c(O)c2)oc2cc(O)cc(O)c12,8.9µM*,·,-28%,·,·
CC1(C)CC(=O)C2=C(C1)NC(Nc1nc3ccccc3o1)=NC2c1ccccc1 (stereo unspecified),·,-2%[57.1 µM],·,20%[57 µM],·
S=c1[nH]nc(COc2ccc3ccccc3c2)o1,0.89µM*,-23%,-34%,-15%,3%
O=c1cc(-c2ccc(O)cc2)oc2c1ccc1ccccc12,-57%[59 µM],-32%,-34%,66%,-7%
N#CC(c1ccccc1)c1ccc2c(C(F)(F)F)cc(C(F)(F)F)nc2n1 (stereo unspecified),10µM*,45µM*,10µM*,14µM*,·
CCOc1ccc(NC(=O)CN(C)C(=O)c2ccncc2)cc1OCC,40µM*,-5%,-35%,46%,·
O=C(NCCO)c1cc2cc(Cl)cc(Cl)c2oc1=O,3.2µM*,-24%,-25%,?,·
CC(OC(=O)c1cccc(S(=O)(=O)N2CCCCCC2)c1)C(=O)Nc1ccc(S(N)(=O)=O)cc1 (stereo unspecified),50µM*,-18%,-4%,6%,-6%
CCCCC[C@H]1CN(Cc2ccc(OC)cc2)C(=O)[C@@H]1CC(=O)NCc1ccccc1,?,-12%,-2%,34%,1%
Cc1cc(C)cc(OCC(=O)Nc2nc(-c3ccccn3)cs2)c1,22µM*,-23%,-6%,-36%,-2%
Nc1nc(SCC(=O)N2CCN(c3ccc(F)cc3)CC2)n[nH]1,-12%[59 µM],-16%,-6%,21%,1%
COc1ccc(C(=O)CSc2ccc(-c3ccc(C)cc3)nn2)cc1,?,-1%,-3%,41%,11%
COc1cc(S(=O)(=O)n2cnc3ccccc32)ccc1Br,·,-12%,-8%,35%,7%
CCN1CCN(c2cc(C)c3cc(NC(=S)N4CCN(c5ccccc5F)CC4)ccc3n2)CC1,45µM*,?,?,-6%,·
COc1ccc(N2CCN(C(=O)Cc3nn(C)c(=O)c4ccccc34)CC2)cc1,35µM*,-10%[57.1 µM],12%,10%,-1%
CSc1ccccc1OCc1cc(C(=O)N(C)CCn2nc(C)cc2C)no1,0%[0.501 µM],13µM*,?,-4%,·
O=C1CN(S(=O)(=O)c2ccc([N+](=O)[O-])cc2)CC(=O)N1,-24%,-11%,4%,25%,·
CCN(CC)c1nn2c(=O)c(C(=O)NCCc3ccc(C)cc3)cnc2s1,14%[59 µM],-10%,-13%,14%,·
Cc1ccccc1NC(=O)c1sc2nc(-c3ccncc3)ccc2c1N,-5%[59 µM],1%,0%,17%,·

# Bioassay records as filed in PubChem.
